The record followed here is PubChem BioAssay (Tox21).

Assay [1] can be described thus: qHTS assay to identify small molecule agonists of the NFkB signaling pathway - cell viability counter screen (AID 1159515; calls by dose curve; also: nearly all actives have a fitted effect of over 55% in size; also: potency is read from the fitted curve at half-maximal effect). An outline of the steps: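 Counter screen run alongside the NFkB-bla agonist assay: ME-180 reporter cells exposed to compounds for 5 hr, then lysed with CellTiter-Glo in the same wells. Luminescence, read after 30 min, reflects viable cells.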
Background: Quantitative high-throughput screening tests each substance at several concentrations.

Assay [2] in a line: qHTS assay to identify small molecule agonists of the endoplasmic reticulum stress response signaling pathway (AID 1159516; active = well fitted activation curve with a large enough effect in the signal ratio in the repeat runs, not every such curve was filed as active; the % refers to the signal ratio; also: potency is read from the fitted curve at half-maximal effect). An outline of the steps: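 For this screen, HeLa cells stably carrying beta-lactamase under the ER stress response element received test compounds, positive controls or DMSO for 5 hr at 37 C; B/G FRET substrate was then added and dual-wavelength emission recorded.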

A short description of assay [3]: qHTS assay to identify small molecule agonists of the endoplasmic reticulum stress response signaling pathway - cell viability counter screen (AID 1159517; calls by dose curve; also: nearly all actives have a fitted effect of over 50% in size). An outline of the steps: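 ESRE-bla HeLa cells (1,500/well) were plated overnight at 37 C and exposed to compounds for 5 hr. After the 2 hr beta-lactamase substrate read, CellTiter-Glo went into the same wells, and luminescence was read after 30 min at room temperature.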

The nature of assay [4]: qHTS assay to identify small molecule antagonists of the retinoid-related orphan receptor gamma (ROR-gamma) signaling pathway - cell viability counter screen (AID 1159520). Also: nearly all actives have a fitted effect of over 50% in size. An outline of the steps:
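Cytotoxicity was read from cellular ATP (CellTiter-Glo luminescence) after 16 hr at 37 C with 1 uM doxycycline induction. The inducer was added 2 hr after compound transfer to Tet-on ROR gamma CHO cells.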

Assay [5] addresses Nuclear receptor ROR-gamma (Homo sapiens) (UniProt P51449). Description: qHTS assay to identify small molecule antagonists of the retinoid-related orphan receptor gamma (ROR-gamma) signaling pathway (AID 1159521; also: nearly all actives have a fitted effect of over 50% in size; also: potency is read from the fitted curve at half-maximal effect). An outline of the steps: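 Decreased RORE-driven luciferase luminescence indicates antagonism. Tet-on RORγ CHO cells received compound, then 1 uM final doxycycline 2 h later; signal read after 16 h incubation.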

Assay [6] can be described thus: qHTS assay to identify small molecule agonists of the AP-1 signaling pathway - cell viability counter screen (AID 1159525; calls by dose curve; also: nearly all actives have a fitted effect of over 55% in size). An outline of the steps:
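Intracellular ATP by Cell Titer Glo luminescence (30 min, RT) in the same ME-180 AP-1-bla wells after the 5 h compound exposure at 37 °C. Normalised to tetra n-octyl ammonium bromide and DMSO controls.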

Assay [7] can be described thus: qHTS assay to identify small molecule agonists of the AP-1 signaling pathway (AID 1159526; calls by dose curve).
For assay [8], the target named is Retinoic acid receptor RXR-alpha (Homo sapiens) (UniProt P19793). Description: qHTS assay to identify small molecule agonists of the RXR signaling pathway (AID 1159527; calls by dose curve; also: nearly all actives have a fitted effect of over 35% in size). An outline of the steps: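 16 hr incubation of compound-treated RXR-alpha-UAS-bla HEK 293T cells (2% charcoal-stripped FBS, 37 C) preceded a 2 hr room-temperature LiveBLAzer FRET substrate step and blue/green fluorescence measurement.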

Assay [9] can be described thus: qHTS assay to identify small molecule agonists of the RXR signaling pathway - cell viability counter screen (AID 1159529).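 Also: HEK 293T cells carrying an RXR-alpha UAS beta-lactamase reporter; nearly all actives have a fitted effect of over 50% in size.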 An outline of the steps: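 In this parallel viability measure, GeneBLAzer RXR-alpha HEK 293T cells (2% charcoal-stripped FBS) were given a 5 hr preincubation, treated with compounds 16 hr at 37 C, and read by CellTiter-Glo luminescence.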
Assay [10] in a line: qHTS assay to identify small molecule antagonists of the retinoid acid receptor (RAR) signaling pathway - cell viability counter screen (AID 1159551). Also: nearly all actives have a fitted effect of over 35% in size. An outline of the steps: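 Measured by luminescent ATP detection, viability reflects C3RL4 cells treated 6 h at 37 C with test chemicals in the presence of 1 uM (final) retinol.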
A short description of assay [11]: qHTS assay to identify small molecule antagonists of the retinoic acid receptor (RAR) signaling pathway (AID 1159552; also: nearly all actives have a fitted effect of over 50% in size). An outline of the steps: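 C3RL4 RARE-luc cells, overnight plating; retinol 1 uM final added right after compound; 6 hr 37 C; luciferase read at 30 min RT.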
A short description of assay [12]: qHTS assay to identify small molecule agonists of the retinoic acid receptor (RAR) signaling pathway (AID 1159553). Also: potency is read from the fitted curve at half-maximal effect. As to conditions: C3RL4 RARE luciferase reporter, agonist, 6 h; activation: at 73.3 µM (top of the series) unless noted. An outline of the steps: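 6 hr compound exposure (DMSO vehicle) of overnight-plated C3RL4 RARE-luc cells at 37 C; luminescence quantified after 30 min RT with luciferase reagent.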

Assay [13] can be described thus: qHTS assay to identify small molecule antagonists of the estrogen related receptor (ERR) signaling pathway from Tox21 library - cell viability counter screen (AID 1224834). Also: nearly all actives have a fitted effect of over 30% in size. Also: potency is read from the fitted curve at half-maximal effect. An outline of the steps:
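Seeded ERR cells were rested 6 h at 37 C/5% CO2 before compounds, positive and negative controls or DMSO were added. Incubation continued for 17.5 h, and viability was then quantified by CellTiter-Fluor fluorescence.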

Assay [14] in a line: qHTS assay to identify small molecule antagonists of the vitamin D receptor (VDR) signaling pathway - cell viability counter screen (AID 743225). Also: nearly all actives have a fitted effect of over 50% in size. An outline of the steps: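 Parallel cytotoxicity test: VDR-UAS-bla HEK 293T, 3 nM (final) 1-alpha,25-dihydroxyvitamin D3 with test compound, 16 h, 37C. Endpoint is CellTiter-Glo luminescence in the same wells.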
Assay [15] is described as follows: qHTS assay to identify small molecule antagonists of the estrogen related receptor (ERR) signaling pathway - cell viability counter screen (AID 1224818). An outline of the steps:
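Compounds dissolved in DMSO were applied to ERR cells seeded at 2,000 per well 6 h earlier. Cell viability followed 17.5 h later via 30-min CellTiter-Fluor fluorescence.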

Assay [16] in a line: qHTS assay to identify small molecule agonists of the estrogen related receptor (ERR) signaling pathway (AID 1224820). An outline of the steps:
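An ERR cell line provided by NTP was seeded at 2,000 cells per well and allowed to settle for 6 h before compounds in DMSO were added. After 18 h at 37 C, luciferase activity was measured by One-Glo luminescence.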

Assay [17] deals with estrogen-related receptor alpha (ERRalpha) with PGC-1alpha coactivator, human. Description: qHTS assay to identify small molecule antagonists of the estrogen related receptor signaling pathway with the pleiotropic PPARgamma coactivator (PGC) (AID 1224821; calls by dose curve). An outline of the steps:
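A PGC/ERR cell line supplied by NTP is seeded, allowed 6 h at 37 C, and treated with test compounds in DMSO for 18 h. Signal is then measured as luciferase luminescence using One-Glo.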

A short description of assay [18]: qHTS assay to identify small molecule antagonists of the estrogen related receptor signaling pathway with the pleiotropic PPARgamma coactivator (PGC) cell viability counter screen (AID 1224822). An outline of the steps:
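Counter screen for cell viability: PGC/ERR cells, 6 h pre-incubation after plating, 17.5 h compound exposure at 37 C, fluorescence from CellTiter-Fluor after 30 min.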

The nature of assay [19]: qHTS assay to identify small molecule agonists of the estrogen related receptor signaling pathway with the pleiotropic PPARgamma coactivator (PGC) (AID 1224823). An outline of the steps: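 Compounds dissolved in DMSO are added by pin tool to PGC/ERR cells that have settled for 6 h, and incubation continues 18 h at 37 C. Reporter output is measured as One-Glo luminescence.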

Values joined by “and” are separate entries in the source; they are usually repeats but may differ in a detail not shown here. Identical values can stand only once. Inconclusive results are not listed. The source holds several records for some structures; these can differ, active in one and inactive in another. Active and inactive are the calls of the source. Unless noted, calls follow the shape of the dose curve; as a rule, active = well fitted curve in the direction sought with a large enough effect in the repeat runs; inconclusive = weak or mixed curves; inactive = no such curve, though single readings can be large; an effect the other way counts as inactive or inconclusive.

Retinoic acid receptor RXR-alpha (Homo sapiens), sequence (P19793 whole entry, looked up): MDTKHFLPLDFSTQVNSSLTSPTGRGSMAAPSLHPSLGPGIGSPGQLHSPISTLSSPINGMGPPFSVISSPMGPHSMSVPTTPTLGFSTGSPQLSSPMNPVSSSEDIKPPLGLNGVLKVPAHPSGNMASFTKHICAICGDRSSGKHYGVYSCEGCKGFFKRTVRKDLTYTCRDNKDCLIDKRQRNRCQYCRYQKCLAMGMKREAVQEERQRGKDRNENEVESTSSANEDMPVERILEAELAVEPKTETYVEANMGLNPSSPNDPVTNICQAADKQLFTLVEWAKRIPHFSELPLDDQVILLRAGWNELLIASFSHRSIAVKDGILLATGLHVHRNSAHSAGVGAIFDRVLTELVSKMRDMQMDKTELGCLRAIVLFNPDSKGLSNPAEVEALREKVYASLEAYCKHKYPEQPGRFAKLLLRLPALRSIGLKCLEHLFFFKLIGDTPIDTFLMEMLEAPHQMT

For `c1ccc2c(c1)ccc1cc3c(ccc4ccccc43)cc12`, the Potency entry in assay [1], in assay [3], in assay [4], in assay [5], in assay [6] and in [7] was “inactive” each time. In addition, the Potency result in assay [8], in assay [9], in [10], in assay [11] and in [13] was “inactive” each time. The Potency in assay [2] is 7.67 µM (active); in assay [12], 152 nM (active) and 215 nM (active).
In the case of `CN(C)C`, the Potency entry in assay [14], in assay [1], in assay [2], in [3], in [4] and in assay [6] was “inactive” in each case. The Potency result in assay [7], in assay [8], in assay [9], in assay [10] and in assay [13] was “inactive” in each case.
Take `C[C@]12CC[C@@H]3c4ccc(O)cc4CC[C@H]3[C@@H]1CC[C@@H]2O`: the Potency result in [14], in assay [1], in assay [2], in [3], in assay [4] and in [6] was “inactive” each time. Also, the Potency entry in assay [7] and in assay [12] was “inactive” throughout. Also, the Potency was 27.3 µM (active) in [5]; 30.6 µM (active) and 43.3 µM (active) in assay [13]. For the same compound, the outcome in assay [15], in assay [16], in assay [17], in assay [18] and in assay [19] was inactive.
As for `CC(C)[C@@H]1CC[C@@H](C)CC1=O`, the Potency result in assay [1], in assay [2], in assay [3], in assay [4], in assay [6] and in [7] was “inactive” throughout. Also, the Potency entry in [8], in assay [9], in assay [10] and in [13] was “inactive” in each case.
As for `CC(C)[N+](C)(CCOC(=O)C1c2ccccc2Oc2ccccc21)C(C)C`, the Potency entry in [14], in [1], in assay [2], in assay [3], in assay [4] and in assay [5] was “inactive” in each case. The Potency entry in assay [6], in [7], in [10], in assay [12] and in assay [13] was “inactive” each time. Further, the compound was classed as inactive in assay [15] and in [18].
On to `c1ccc2ncccc2c1`, for which the Potency result in assay [1], in [2], in assay [3], in assay [4], in assay [6] and in assay [7] was “inactive” each time. Further, the Potency entry in [8], in assay [9] and in assay [13] was “inactive” throughout.
On to `CN(C)CCCN1c2ccccc2Sc2ccc(Cl)cc21`, for which the Potency was 54.9 µM (active) and inactive in assay [1]; 34.4 µM (active) in [5]; 54.5 µM (active) and 26.6 µM (active) in assay [13]. Further, the Potency entry in assay [2], in [3], in assay [4], in [6] and in assay [10] was “inactive” in each case. Besides, the outcome in assay [16], in assay [17] and in assay [19] was inactive.
Take `CC(C)=CCO`: the Potency entry in assay [1], in [2], in assay [3], in [4], in [6] and in [7] was “inactive” in each case. The Potency result in assay [8], in assay [9] and in [13] was “inactive” throughout.
As to `C=CC(=O)OCCCC`, the Potency entry in assay [14], in assay [1], in assay [2], in [3], in [4] and in assay [5] was “inactive” throughout. In addition, the Potency result in assay [6], in assay [7], in [8], in [10], in assay [11] and in assay [12] was “inactive” in each case. Moreover, in assay [13], the Potency entry was “inactive”.
